From PubChem BioAssay
The source made the active and inactive calls.

Tests used:
[1] = compounds binding Alexa647 anti-His antibody – biochemical, small-molecule microarray, 635 nm fluorescence, artefact control for SMM control protein annotation, primary screen (AID 1128); details: higher = more signal;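 further: score merges feature fluorescence with signal-to-noise for each printed compound spot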
[2] = system: Human papillomavirus type 1a E7 protein (residues 1-88); assay: HPV1a E7 small-molecule binders, primary screen, biochemical, small-molecule microarray, residues 1-88, 635 nm (AID 1129); details: small-molecule microarray binding, fluorescence 635 nm; higher = more signal
[3] = target: Focal adhesion kinase 1 (Homo sapiens) (UniProt Q05397); assay: PTK2 protein binding on printed compound slides – biochemical, small-molecule microarray, 635/667 nm fluorescence, BSA, DTT, primary screen (AID 1130); details: 635 nm fluorescence, higher = more signal;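 further: composite of spot emission at 667 nm and signal to noise over triplicate slides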
Chain of Focal adhesion kinase 1 (Homo sapiens) (Q05397 whole entry, looked up): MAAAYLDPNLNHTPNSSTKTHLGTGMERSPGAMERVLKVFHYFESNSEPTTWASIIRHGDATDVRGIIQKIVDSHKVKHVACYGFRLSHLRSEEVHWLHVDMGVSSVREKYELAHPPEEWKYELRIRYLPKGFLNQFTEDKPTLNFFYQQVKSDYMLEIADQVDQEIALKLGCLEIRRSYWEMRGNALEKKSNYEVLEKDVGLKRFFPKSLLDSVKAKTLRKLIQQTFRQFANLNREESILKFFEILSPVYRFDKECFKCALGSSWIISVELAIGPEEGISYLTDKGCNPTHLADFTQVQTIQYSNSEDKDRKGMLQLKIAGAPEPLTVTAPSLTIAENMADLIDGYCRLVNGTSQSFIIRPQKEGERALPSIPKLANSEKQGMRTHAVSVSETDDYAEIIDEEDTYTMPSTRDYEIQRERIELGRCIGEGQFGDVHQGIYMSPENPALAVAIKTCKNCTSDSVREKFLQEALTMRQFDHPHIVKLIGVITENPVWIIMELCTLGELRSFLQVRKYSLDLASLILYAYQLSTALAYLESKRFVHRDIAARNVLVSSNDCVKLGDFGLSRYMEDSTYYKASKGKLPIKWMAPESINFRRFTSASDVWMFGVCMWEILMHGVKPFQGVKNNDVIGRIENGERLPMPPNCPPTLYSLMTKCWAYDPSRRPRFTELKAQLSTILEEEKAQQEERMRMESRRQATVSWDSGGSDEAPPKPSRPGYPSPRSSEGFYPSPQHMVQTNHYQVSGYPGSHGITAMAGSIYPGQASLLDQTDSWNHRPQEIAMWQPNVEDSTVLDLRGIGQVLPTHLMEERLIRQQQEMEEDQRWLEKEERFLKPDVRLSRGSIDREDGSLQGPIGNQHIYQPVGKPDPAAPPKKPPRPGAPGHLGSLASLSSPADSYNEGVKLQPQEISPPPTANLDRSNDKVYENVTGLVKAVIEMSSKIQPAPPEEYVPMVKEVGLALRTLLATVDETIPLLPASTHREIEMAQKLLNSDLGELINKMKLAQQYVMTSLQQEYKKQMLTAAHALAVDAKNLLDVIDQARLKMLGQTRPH

[4] = system: Fibrinogen (Alexa647-labelled); assay: Alexa647-fibrinogen binding to printed small molecules – biochemical, small-molecule microarray, 635/667 nm fluorescence, artefact control for SMM control-protein annotation, profiling panel (AID 1131); details: fibrinogen-A647 binding fluorescence, higher = more signal;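 further: z-score merges 667 nm fluorescence with per-spot signal-to-noise over triplicate slides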
[5] = target: Follistatin (Homo sapiens) (UniProt P19883); assay: FST protein binding to printed compounds – biochemical, small-molecule microarray, 635/667 nm fluorescence, primary screen (AID 1132); details: 635 nm fluorescence, higher = more signal
Chain of Follistatin (Homo sapiens) (P19883 whole entry, looked up): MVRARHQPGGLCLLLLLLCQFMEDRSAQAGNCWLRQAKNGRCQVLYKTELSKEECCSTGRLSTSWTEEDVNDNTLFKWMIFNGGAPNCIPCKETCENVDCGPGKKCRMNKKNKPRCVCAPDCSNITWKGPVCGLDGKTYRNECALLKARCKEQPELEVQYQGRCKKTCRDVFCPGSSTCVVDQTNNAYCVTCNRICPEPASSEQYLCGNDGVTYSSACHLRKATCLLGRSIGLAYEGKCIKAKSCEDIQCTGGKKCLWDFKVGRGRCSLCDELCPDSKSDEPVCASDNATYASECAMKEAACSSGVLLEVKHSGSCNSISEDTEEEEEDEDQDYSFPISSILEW

[6] = target: Fibroblast growth factor 2 (Homo sapiens) (UniProt P09038); assay: basic fibroblast growth factor binding to printed compounds – biochemical, small-molecule microarray, 635/667 nm fluorescence, primary screen (AID 1133); details: FGF2, fluorescence 635/667, higher = more signal
Chain of Fibroblast growth factor 2 (Homo sapiens) (P09038 whole entry, looked up): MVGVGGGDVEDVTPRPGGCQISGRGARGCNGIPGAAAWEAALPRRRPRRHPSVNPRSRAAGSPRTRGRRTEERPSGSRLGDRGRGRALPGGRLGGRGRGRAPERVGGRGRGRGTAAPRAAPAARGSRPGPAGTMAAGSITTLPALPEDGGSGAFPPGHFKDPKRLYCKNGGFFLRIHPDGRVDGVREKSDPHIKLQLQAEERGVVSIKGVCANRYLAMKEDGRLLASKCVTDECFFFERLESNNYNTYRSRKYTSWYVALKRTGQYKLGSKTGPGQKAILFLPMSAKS

[7] = JC-1 mitochondrial potential readout, lung cancer cells – cell-based, A549, JC-1 fluorescence, basal, 24 h, 100 nL, profiling panel (AID 1138); details: higher = more signal;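 further: A549 lung adenocarcinoma cells under basal conditions with no added stimulus; test concentration not given here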
Lefty1 = Lefty1 protein binding to printed compounds – biochemical, small-molecule microarray, 635/667 nm fluorescence, primary screen (AID 1139); details: fluorescence 635/667, higher = more signal
[8] = system: wheat germ agglutinin (Triticum aestivum), Alexa647-labelled; assay: Alexa647-WGA lectin binding to printed small molecules – biochemical, small-molecule microarray, 635/667 nm fluorescence, artefact control for SMM control-protein annotation, profiling panel (AID 1140); details: WGA-A647 binding, 635 nm fluorescence, higher = more signal;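 further: score merges 667 nm feature emission with signal to noise over triplicate slides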
[9] = target: Luciferin 4-monooxygenase (Photinus pyralis) (UniProt P08659); assay: inhibition of purified Photinus pyralis luciferase – biochemical, luminescence, purified enzyme, 2006 set, primary screen (AID 1141); details: purified firefly luciferase, SteadyGlo luminescence, 30 min; higher = more signal, called active from +8 up or from −8 down;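 further: cell-free assay with purified firefly luciferase at 100 ng per well in PBS; test concentration not given here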
Chain of Luciferin 4-monooxygenase (Photinus pyralis) (P08659 whole entry, looked up): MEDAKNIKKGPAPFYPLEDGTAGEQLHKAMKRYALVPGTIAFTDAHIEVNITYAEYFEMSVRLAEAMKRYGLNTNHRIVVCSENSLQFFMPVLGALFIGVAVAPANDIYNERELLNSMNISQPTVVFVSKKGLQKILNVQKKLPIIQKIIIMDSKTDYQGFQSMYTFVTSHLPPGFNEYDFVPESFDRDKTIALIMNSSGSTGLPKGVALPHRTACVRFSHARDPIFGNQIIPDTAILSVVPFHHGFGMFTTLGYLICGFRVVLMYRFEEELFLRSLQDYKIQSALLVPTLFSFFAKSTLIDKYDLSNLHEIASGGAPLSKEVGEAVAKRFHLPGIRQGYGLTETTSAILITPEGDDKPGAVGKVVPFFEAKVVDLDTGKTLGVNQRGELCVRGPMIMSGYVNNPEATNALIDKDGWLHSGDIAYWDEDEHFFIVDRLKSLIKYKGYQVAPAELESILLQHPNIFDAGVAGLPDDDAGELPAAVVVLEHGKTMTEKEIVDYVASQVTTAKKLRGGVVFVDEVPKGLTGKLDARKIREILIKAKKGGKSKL

Row | Structure (SMILES) | composite z-score [1] | composite z-score [2] | composite z-score [3] | composite z-score [4] | composite z-score [5] | composite z-score [6] | z-score [7] | composite z-score (Lefty1) | composite z-score [8] | z-score [9]
1 | CN(C)C(=O)[C@@]1(CCS(=O)(=O)c2ccccc2)N=C(c2ccc(OCCCO)cc2)O[C@H]1c1ccccc1CN=[N+]=[N-] | 1.78 | 1.25 | 0.642 | 1.06 | 0.871 | 0.513 | -0.0571 | 0.49 | 0.915 | 0.628 (inactive)
2 | CC(C)NC(=O)[C@@H]1c2ccccc2C(=O)N(Cc2cc(C(F)(F)F)cc(C(F)(F)F)c2)[C@H]1c1ccc(CO)cc1 | 0.913 | 1.16 | 0.528 | 0.936 | 1 | 0.507 | 1.98 | 0.312 | 0.375 | 0.487 (inactive)
3 | COCCOC(=O)N1C(=O)[C@@]2(c3cc(C#CCNC(N)=O)ccc31)[C@H](C(N)=O)[C@H]1C(=O)O[C@H](c3ccccc3)[C@H](c3ccccc3)N1[C@@H]2c1ccc(OCCO)cc1 | -0.224 | 1.03 | 0.199 | 0.609 | 1.48 | 1.26 | -2.25 | 1.46 | 0.121 | -1.8 (inactive)
4 | COc1ccc(C(=O)Nc2ccc3c(c2)[C@]2(O[C@@H](CCO)[C@H]([Si](C)(C)c4ccc(OC)cc4)[C@H]2C)C(=O)N3Cc2ccccc2)cc1 | -0.155 | 0.809 | 0.411 | 0.491 | 1.39 | 0.827 | 0.168 | 1.26 | 0.161 | -0.777 (inactive)
5 | C=C[C@@H](O)[C@H]1CC(c2ccccc2)=NO1 | 0.103 | -0.565 | -0.0062 | -0.0611 | -0.16 | -0.121 | 1.12 | -0.0793 | -0.288 | -1.53 (inactive)
6 | COC(=O)[C@@]1(Cc2ccc(OC)cc2)[C@H]2c3cc(C(=O)N(C)C)n(Cc4cc(F)c(F)c(F)c4)c3C[C@H]2CN1C(=O)c1ccccc1 | 1 | 1.21 | 1.86 | 1.01 | 0.761 | -0.965 | -0.787 | 0.0601 | 0.952 | 1.07 (inactive)
7 | COc1ccc(CCNC(=O)[C@@H]2c3ccccc3C(=O)N(Cc3ccccc3C(F)(F)F)[C@H]2c2ccc(CO)cc2)cc1 | 0.263 | 0.656 | 0.495 | -0.731 | 0.566 | -0.388 | 1.07 | -0.526 | 0.665 | 0.912 (inactive)
8 | C=CCOc1ccc([C@@H]2CC=C(C(=O)OCC)[C@H](c3cccc(Br)c3)N2S(=O)(=O)c2ccc(C)cc2)cc1 | -0.296 | 0.0511 | -0.209 | -0.161 | 0.199 | -0.0901 | 3.89 | -0.109 | 0.268 | 0.594 (inactive)
9 | CC(=O)NCCCC[C@@H]1NC(=O)[C@H]2C[C@@H](C(=O)NCCCCCN)[C@@H](c3cccc(OCCO)c3)N2C1=O | 2.38 | 0.759 | 1.38 | 0.829 | 0.763 | 0.275 | 0.0821 | 0.279 | 1.1 | -0.0548 (inactive)
10 | O=C(Nc1cc(Br)ccc1C(=O)NCc1cccc(O)c1)c1ccccc1 | 1.95 | 1.02 | 0.243 | 0.828 | 0.0635 | 0.324 | 0.252 | -0.241 | 1.01 | -0.0565 (inactive)
11 | CN(C)C(=O)[C@]1(Cc2ccccc2N=[N+]=[N-])N=C(c2ccc(OCCCO)cc2)O[C@@H]1c1ccccc1CN=[N+]=[N-] | 1.28 | 1.25 | 0.651 | 1.06 | 1.23 | 1.06 | 0.417 | 0.624 | 0.763 | -0.307 (inactive)
